The whole screen tested about 360,000 compounds, of which about 11,000 (3.1%) were called active. This excerpt belongs to a sample that is enriched for actives. A number with no mark means an inactive call. Cut-off read from the data, not from the text of the source: active = activity change below about -30%; inactive = the rest.
% is set by controls: 0 for no effect and ±100 for the full control effect.

Sequence of D(1A) dopamine receptor (Homo sapiens) (P21728 whole entry, looked up): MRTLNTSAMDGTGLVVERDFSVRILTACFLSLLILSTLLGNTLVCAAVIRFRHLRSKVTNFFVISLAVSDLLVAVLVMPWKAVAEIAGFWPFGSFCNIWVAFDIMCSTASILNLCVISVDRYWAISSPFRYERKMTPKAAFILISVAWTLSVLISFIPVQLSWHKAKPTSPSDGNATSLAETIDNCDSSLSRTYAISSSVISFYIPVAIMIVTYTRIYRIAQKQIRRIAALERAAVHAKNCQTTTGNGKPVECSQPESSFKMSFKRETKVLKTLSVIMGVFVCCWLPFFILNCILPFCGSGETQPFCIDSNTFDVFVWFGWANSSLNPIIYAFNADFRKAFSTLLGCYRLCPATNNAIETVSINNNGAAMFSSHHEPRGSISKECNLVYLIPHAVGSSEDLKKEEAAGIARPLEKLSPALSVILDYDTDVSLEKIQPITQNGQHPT

This assay concerns the target D(1A) dopamine receptor (Homo sapiens) (UniProt P21728). Briefly: Antagonist of Human D 1 Dopamine Receptor: qHTS. The settings on record: HEK293 TREx D1 cells, calcium flux, dopamine EC80; at 10 µM; active compounds read low. The gist of the method: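 Cells carrying a force-coupled, tetracycline-inducible human D1 receptor report calcium flux. Each well gets a 10 s baseline, compound with 180 s monitoring, then an EC80 dopamine stimulus with a second 180 s kinetic read.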
For the compound `Cc1ccc(NC(=O)CN2c3ccccc3S(=O)(=O)c3ccccc32)cc1F`, the activity change, negative = inhibition was -3%.
To `CN(Cc1ccccc1)C(=O)c1cccc(C(=O)N(C)Cc2ccccc2)c1` belongs -2.18%; to `Cc1ccn2c(Nc3ccc4c(c3)OCCO4)c(-c3ccc(C)s3)nc2c1`, -15.7%; to `CCC(C(=O)Nc1ccc(C(C)C)cc1)c1ccccc1` (stereo not drawn), -50.8% (active).
To `CN(C)c1ccc(-n2cccc2/C=N/n2cnnc2)cc1` belongs 10%.
Next, `CC(C)OCCCNc1ncnc2c1[nH]c1ccc(F)cc12`: -48.9% (active); `Cc1cccc(OCCSc2nc3ccccc3n2CC(=O)N2CCCCC2)c1C`: -17.2%.
`CC(C)CNc1ncnc2c1cnn2Cc1ccc(Cl)cc1`: the activity change, negative = inhibition is 3%.
In the case of `COc1ccc(CCNc2nc3c(-c4cccc(F)c4)nnn3c3ccccc23)cc1OC`, the activity change, negative = inhibition is 1.83%.
Next, `COc1ccc(N(CC(=O)NC2CCCCCCC2)S(=O)(=O)c2c(C)nn(C)c2C)cc1`: -2.1%; `O=C1CSC(=S)N1/N=C/c1ccc(O)c([N+](=O)[O-])c1`: -20.2%.
For the compound `COc1cc(NS(=O)(=O)c2ccc(NC(=O)c3ccc(S(=O)(=O)N4CCCCC4)cc3)cc2)ncn1`, the activity change, negative = inhibition was -62.1% (active).
Regarding `CCc1ccc2ncc3c(-c4ccc(C)cc4)nn(CC(=O)NCc4ccccc4)c3c2c1`, the activity change, negative = inhibition was -13.5%.
To `Cn1c(Cn2nnc3ccccc32)nnc1SCC(=O)c1ccccc1F` belongs -30.4% (active); to `O=C(/C=C/c1cccc([N+](=O)[O-])c1)NCCSCc1ccco1`, -26.7%.
In the case of `COc1ccc(C(=O)NC2CC2)cc1OC1CCN(Cc2ccc(SC)cc2)CC1`, the activity change, negative = inhibition was -63.9% (active).
As to `Cc1cccc(OCC(O)Cn2c(=N)n(CCN3CCOCC3)c3ccccc32)c1` (stereo not drawn), the activity change, negative = inhibition is -8.76%.
Regarding `CCN(c1ncnc2c1cnn2-c1ccc(C)cc1)C1CCCCC1`, the activity change, negative = inhibition was 13.5%.
Next, `CCn1c2ccccc2c2cc(CN3CCN(Cc4cccc(Cl)c4)CC3)ccc21`: -24.4%; `CCOc1ccc(C2C(=O)N(C3CCCCC3)CC(=O)N2CCC2=CCCCC2)cc1OC` (stereo not drawn): 39.1%; `Cc1cccc(N2CCN(C3=C(c4ccccc4)C(=O)c4ccccc43)CC2)c1C`: 18%.
To `CC(=O)c1sc(NC(=O)C2=NN(c3ccccc3)C(=O)CC2)nc1C` belongs 2.3%; to `O=C(Nc1ccccc1Cc1ccccc1)c1ccc2c(c1)SC1=NS(=O)(=O)CCN12`, -30.1% (active); to `COc1cccc(C(=O)NC2CCN(C#N)CC2)c1`, 4.13%.
To `Cc1cccc(N2CCN(C(=O)c3ccc4c(c3)CCN4S(=O)(=O)c3ccccc3)CC2)c1C` belongs -15.6%; to `Cc1c(CNC(C)c2ccccc2)c(C(=O)O)c(C)n1Cc1c(F)cccc1Cl` (stereo not drawn), 18.6%.
Turning to `COc1cccc(NC(=S)N(CCc2c(C)[nH]c3ccccc23)Cc2ccco2)c1`, the activity change, negative = inhibition is -45.7% (active).
Next, `CCOC(=O)c1ccc(NC(=O)Cn2c(=O)cc(C)c3c(C)nn(-c4cccc(F)c4)c32)cc1`: -13.3%; `COc1cccc(CNC(=O)CN2C(=O)CCc3cc(S(=O)(=O)N4CCOCC4)ccc32)c1`: -4.09%.
To `CCCN1CCN(CCCNC(=O)c2ccc3nc(Cc4ccccc4)oc3c2)CC1` belongs -1.19%; to `CN1CCN(S(=O)(=O)c2ccc(NC(=O)C3CCCO3)cc2)CC1` (stereo not drawn), -2.7%.
Next, `Cc1noc2ncnc(NCc3ccccc3Cl)c12`: -4.33%.
For `CC1CCN(C(=O)C2CCN(S(=O)(=O)N3CCC4(CC3)OCCO4)CC2)CC1`, the activity change, negative = inhibition was -37.8% (active).
To `CNC(=O)c1sc(Nc2ccc(OCc3ccccc3)cc2)nc1C` belongs -6.26%.
On to `O=c1[nH]cnc2c1c(-c1ccccc1)cn2-c1ccc(F)cc1`, for which the activity change, negative = inhibition is -39.4% (active).
Next, `Cc1cccc(C2c3[nH]c4ccccc4c3CCN2C(=O)c2cc(-c3cccn3C)n[nH]2)n1` (stereo not drawn): 8.11%.
Next, `O=C(CCc1cn(Cc2ccc(F)cc2)c2ccccc12)NC1CCCCC1`: -2.06%; `CCCCC(=O)OC1=CN(Cc2ccccc2)S(=O)(=O)c2ccccc21`: -18.6%; `COc1ccc(C(CCNCc2ccccc2F)c2ccc(F)cc2)cc1` (stereo not drawn): -7.29%.
Next, `CCOC(=O)N1CCN(S(=O)(=O)N2CCCC(C(=O)NCCCN3CCC(C)CC3)C2)CC1` (stereo not drawn): 2.88%.
As for `Cc1cn(C)c(CC(=O)NCc2ccc(Cl)cc2)c1C(=O)O`, the activity change, negative = inhibition is -2.23%.
To `Cc1ccsc1C1C(C#N)=C(N)OC2=C1C(=O)CC(C)(C)C2` (stereo not drawn) belongs -36.3% (active).
Turning to `C#CCOCCOCCOCCNc1nc(N2CCN(C(=O)[C@H](CCCCN)n3cc([C@@H](N)C(C)CC)nn3)CC2)nc(N2CCN(C(=O)[C@H](Cc3ccc(O)cc3)n3cc([C@@H](N)C(C)CC)nn3)CC2)n1` (stereo partly drawn), the activity change, negative = inhibition is -11.3%.
Next, `CCn1c(C(=O)Nc2cc(Cl)ccc2C)cc2sc(Cl)cc21`: -0.309%; `Cc1ccc(S(=O)(=O)c2c(Nc3cccc(Cl)c3)sc(C(=O)c3ccc4c(c3)OCO4)c2N)cc1`: -41.6% (active).
To `CCOc1cc(C2C(C(=O)c3ccco3)=C(O)C(=O)N2Cc2ccccc2)ccc1O` (stereo not drawn) belongs 9.97%.
Consider `Cc1cccc(-c2noc(CCC(=O)NC3CCCC3)n2)c1`, for which the activity change, negative = inhibition was -18.1%.
Next, `O=C1C(F)N([S+](=O)([O-])c2ccc3c(c2)OCCO3)CCN1[S+](=O)([O-])c1c(F)cccc1F` (stereo not drawn): -5.38%; `O=C(/C=C/c1ccc([N+](=O)[O-])cc1)NCCSCc1ccco1`: -97.8% (active); `COC(=O)COc1cccc2c(=O)n(CC(=O)NCCc3ccc(OC)c(OC)c3)ccc12`: 19.9%.
As to `O=C(Nc1ccccc1F)C(c1ccccc1)N1Cc2ccccc2C1=O` (stereo not drawn), the activity change, negative = inhibition is -0.199%.
To `CCc1ccc(C2C(C(=O)Nc3ccccc3)=C(C)Nc3c(C(=O)Nc4ccc(C)cc4)cnn32)cc1` (stereo not drawn) belongs -24.1%; to `CCn1c(SCc2cc(=O)n3ccsc3n2)nc2ccccc21`, -2.02%.
Regarding `CCOC(=O)c1ccc(NC(=O)Cn2cc(S(=O)(=O)Cc3ccccc3F)c3ccccc32)cc1`, the activity change, negative = inhibition is 16.6%.
To `CC(=O)N1CCCc2cc(S(=O)(=O)N3CCC(C(=O)NC4CCCCC4)CC3)ccc21` belongs 0.0767%.
In the case of `CCOC(=O)c1cc(-c2ccc(OC)c(S(=O)(=O)Nc3ccc(OC)cc3OC)c2)on1`, the activity change, negative = inhibition was -13.6%.
To `COc1ccc(C(=O)NCCNc2ccc([N+](=O)[O-])cn2)cc1` belongs -8.65%; to `CC(=O)Cc1nsc(NC(=O)c2ccc(COc3ccc(C)cc3)o2)n1`, -39.7% (active); to `COc1cccc(C(=O)NCc2ccc3c(c2)CCN3C(=O)c2ccncc2)c1`, -7.86%.
To `CC(C)c1ccc(NC(=O)NC2CCCCC2)cc1` belongs -4.57%.
Next, `Fc1ccc(CSc2nc(NCc3ccccc3)c3ccccc3n2)cc1`: 21.1%; `N/C(=N\OC(=O)Nc1ccccc1)c1ccno1`: -30.9% (active).
Take `Cc1ccc(C(C)NC(=O)Cn2nc(C)c([N+](=O)[O-])c2C)cc1` (stereo not drawn): the activity change, negative = inhibition was -12%.
Consider `COc1ccc(C)cc1S(=O)(=O)NC1CCCCC1`, for which the activity change, negative = inhibition is 2.79%.
In the case of `CCN(CC)C(=O)CSc1nnc(-c2ccc(S(=O)(=O)NCc3ccccc3Cl)cc2)o1`, the activity change, negative = inhibition is -32.6% (active).
Next, `CCOc1ccccc1C(=O)NCC(c1ccc(N(C)C)cc1)N1CCCC1` (stereo not drawn): -18.8%; `Cc1cc(C)c(NC(=O)CCc2c(C)nc3c(c(C)nn3C(C)(C)C)c2C)c(C)c1`: 1.02%.
Next, `Nc1nc(COC(=O)CCC(=O)c2ccc(Cl)cc2)nc(Nc2ccccc2)n1`: -34.3% (active); `CCOCCCNC(=O)c1c(NC(=O)c2nc(SC)ncc2Cl)sc2c1CCCC2`: -26.2%; `CC(=O)c1ccc(NC(=O)CSc2nc(-c3ccccc3F)nc3c2c(=O)n(C)c(=O)n3C)cc1`: -0.158%.
Regarding `NC(=O)c1ccc(NC(=O)COC(=O)c2ccc([N+](=O)[O-])cc2)cc1`, the activity change, negative = inhibition is 1.67%.
On to `CCc1cccc(C)c1NS(=O)(=O)c1ccc(-c2cc(C)no2)s1`, for which the activity change, negative = inhibition is 24.4%.
For `Cc1ccc(S(=O)(=O)NCCC(=O)NCc2ccc(Cl)cc2)cc1C`, the activity change, negative = inhibition was -35.7% (active).
To `Cc1c(NC(=O)C(C)(C)C)cccc1-c1nc2ccccc2s1` belongs 0.443%; to `COc1ccc(NC(=O)Cn2c(-c3ccc(OC)cc3)cn(-c3ccc(C)cc3)c2=O)cc1`, 3.29%; to `O=c1c(NCc2cccs2)nccn1-c1ccccc1`, -12.1%.
To `COc1ccc(NC(=O)C2=CC(c3ccc(OC)c(OC)c3)=NS(=O)(=O)N2C)cc1` belongs -44.8% (active); to `CCc1ccc2oc(-c3ccc(C)c(NC(=O)/C=C/c4ccco4)c3)nc2c1`, -0.213%.
Next, `COc1ccc(C(=O)CCc2ccccc2O)c(OC)c1`: -22.2%; `O=C(COc1ccc(Cl)cc1)N(Cc1ccco1)Cc1ccco1`: -16.4%.
Regarding `Cc1ccc(Cn2c(CCCNC(=O)C3CCCCC3)nc3ccccc32)cc1`, the activity change, negative = inhibition is 10.5%.
Next, `CCCCSc1ncnc2c1sc1nc(N3CCOCC3)c3c(c12)CCCC3`: 3.48%; `CCCNC(=O)c1ccc(N2CCC3(CC2)CC(c2cccc(Br)c2)=NO3)c(NC(=O)c2ccco2)c1`: -2.71%.

The values are drawn from PubChem BioAssay AID504652 (National Center for Advancing Translational Sciences (NCATS), 2011).
